A549 tox-1 – A549 cytotoxicity, counter-screen for Nrf2 inhibitors; A549 ARE-Fluc cells, CellTiter-Fluor viability, 18-24 h; hit rate 0.16% among 390,000; Potency, µM (doses to about 46 µM), most hits filed as inhibitors
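A549 ARE_Fluc cells in 5% FBS OPTI-MEM were exposed to compounds in concentration-response for 18-24 h at 37 deg C. Viability was read by CellTiter-Fluor fluorescence (Ex 405/Em 525) after 30 min, before the luciferase read.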
Nrf2 inh – inhibitors of Nrf2 signaling; A549 ARE-Fluc reporter, luciferase luminescence, 18-24 h; Potency, µM (highest dose often 46 µM), usual class: inhibitors; hit rate 2.1% among 360,000; further: nearly all actives have a fitted effect of over 60% in size
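Nrf2 activity is the BugLite luminescence, read 15 min after reagent at room temperature, following CellTiter-Fluor cytotoxicity readout (30 min, 37C). Compound titrations were applied for 18-24 h to 5000 A549 ARE_Fluc cells/well in 5% FBS OPTI-MEM.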
TGFb SMAD3 inh – TGF-b pathway inhibition; Potency, µM (doses to about 46.1 µM), usual class: inhibitors; hit rate 1.2% among 410,000; HepG2 CAGA-GFP TGF-b/SMAD3 reporter, GFP fluorescence, 18 h; TGF-beta stimulated, 500 pg/mL final; further: nearly all actives have a fitted effect of over 65% in size
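HEPG2 CAGA-GFP reporter cells (1000/well, DMEM with 1% FBS) received compounds, then recombinant TGF-beta at 500 pg/mL final for 18 hours at 37 degrees C. Per-cell GFP summed per well was normalised to unstimulated and stimulated DMSO controls before curve fitting.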
S2 tox – reduces viability in counter-screen for ATXN expression inhibitors. S2 cells (HEK-293 line with an ATXN2-luciferase reporter) viability, CellTiter-Fluor protease fluorescence, 24 h. AID 651635. Potency, µM (top dose mostly 56.7 µM), hits mostly cytotoxic. hit rate 0.49% among 400,000; further: nearly all actives have a fitted effect of over 40% in size
ATXN2 expr inh – inhibitors of ATXN2 expression | HEK-293 ATXN2-luciferase reporter, luminescence, 24 h | Potency, µM (titrated, usually from 57 µM), usual class: inhibitors | hit rate 0.72% among 360,000 | AID 1745845; further: nearly all actives have a fitted effect of over 55% in size
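qHTS (up to 57 uM final) was run with 24 h compound exposure of reporter cells at 37 °C. Each well was multiplexed: SteadyGlo luminescence measured ATXN2-luciferase expression after a fluorogenic Gly-Phe-AFC viability readout (25 uM final).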
HepG2 tox – counter-screen for TGF-b inhibitors: cytotoxicity in HepG2 cells; HepG2 CAGA-GFP viability, ATP luminescence, 18 h; Potency, µM (top dose mostly 46.1 µM), most hits filed as cytotoxic; hit rate 0.76% among 410,000; AID 588856
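HepG2 CAGA-GFP cells (1000/well, DMEM with 1% FBS) received compound, then TGF-beta at 500 pg/mL final, and were incubated 18 hours at 37 degrees C. Viability was read by CellTiter-Glo luminescence. Media-only wells were set as complete cell-killing and DMSO as no toxicity.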
FLuc counter 3 – counter-screen for Nrf2 inhibitors: firefly luciferase enzyme inhibition; Potency, µM (series often up to 57.5 µM), usual class: inhibitors; hit rate 4% among 1,400; shares compounds with Nrf2 inh; purified firefly luciferase, luminescence inhibition; further: nearly all actives have a fitted effect of over 65% in size
Target sequence (P08659 whole entry, looked up): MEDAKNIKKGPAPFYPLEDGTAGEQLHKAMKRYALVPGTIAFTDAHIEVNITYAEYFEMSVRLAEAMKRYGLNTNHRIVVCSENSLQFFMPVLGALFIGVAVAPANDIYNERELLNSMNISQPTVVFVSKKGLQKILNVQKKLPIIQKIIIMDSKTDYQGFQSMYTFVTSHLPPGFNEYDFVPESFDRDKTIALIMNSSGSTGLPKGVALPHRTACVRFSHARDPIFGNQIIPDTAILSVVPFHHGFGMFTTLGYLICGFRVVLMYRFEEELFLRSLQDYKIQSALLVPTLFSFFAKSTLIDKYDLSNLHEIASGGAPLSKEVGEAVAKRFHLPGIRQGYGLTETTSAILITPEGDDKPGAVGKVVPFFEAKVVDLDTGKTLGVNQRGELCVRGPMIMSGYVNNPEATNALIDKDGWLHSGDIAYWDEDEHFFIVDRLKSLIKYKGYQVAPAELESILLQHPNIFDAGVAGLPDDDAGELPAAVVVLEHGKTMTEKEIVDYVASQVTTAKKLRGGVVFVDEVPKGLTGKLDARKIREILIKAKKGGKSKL
A549 tox-2 – toxic to A549 ARE-Fluc cells in Nrf2 counterscreen; hit rate 2% among 1,400; A549 ARE-Fluc cells, cytotoxicity counterscreen; shares compounds with Nrf2 inh; AID 720523; Potency, µM (titrated, usually from 46.1 µM), usual class: inhibitors;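 further: cells exposed to compounds for 18 to 24 hours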
Nrf2 ARE inh – Nrf2 inhibition confirmed, A549 ARE-luciferase; shares compounds with Nrf2 inh; A549 ARE-firefly luciferase reporter, luminescence; Potency, µM (series often up to 46.1 µM), hits mostly inhibitors; hit rate 74% among 1,400; further: nearly all actives have a fitted effect of over 65% in size
A number is an active result; 0 = inactive; ? = inconclusive; - = not tested or not shown. Shown are actives, neighbours in structure and some others; about 3.8% of the full set was active somewhere. The call rests on the fitted dose curve; in most records, active means well fitted curve in the direction sought with a large enough effect; inconclusive means small, poorly fitted or top-dose-only effect, or another doubt; inactive means no such curve, though single readings can be large; an effect the other way counts as inactive or inconclusive.

SMILES	A549 tox-1	Nrf2 inh	TGFb SMAD3 inh	S2 tox	ATXN2 expr inh	HepG2 tox	FLuc counter 3	A549 tox-2	Nrf2 ARE inh
O=C(NNC(=O)c1cc(-c2ccccc2)nc2ccccc12)c1csc(N2CCOCC2)n1	0	0	0	0	0	0	-	-	-
COc1ccc(N(C(=O)c2ccco2)C(C(=O)NC2CCCCC2)c2cccs2)cc1OC (centres undefined)	0	0	0	?	0	0	-	-	-
CCOC(=O)N1CCC(NC(=O)c2cc(C(=O)Nc3cccc(C(F)(F)F)c3)ccc2CO)CC1	?	5.8µM	?	0	-	0	0	0	16.4µM
CCOC(=O)N1CCc2c(sc3c2c(=O)n(CCc2ccccc2)c(=O)n3Cc2cc(C)ccc2C)C1	0	0	0	-	-	0	-	-	-
CNC(=S)N/N=C/c1cn(Cc2ccc(F)cc2)c2ccccc12	0	?	?	?	0	0	-	-	-
COc1cc(C2CC(=O)c3c([nH]c(C(=O)OCCOC(C)C)c3C)C2)cc(OC)c1OC (centres undefined)	?	4.61µM	0	?	31.6µM	0	0	0	9.2µM
CCc1ccccc1N1CC(c2nc3ccccc3n2CCCCOc2ccccc2OC)CC1=O (centres undefined)	?	?	0	0	0	0	-	-	-
O=C(CNc1cc(S(=O)(=O)N2CCCC2)ccc1OCC(F)(F)F)Nc1cccc(C(F)(F)F)c1	0	7.3µM	?	0	0	0	0	0	13µM
O=C(NC(NC(=S)Nc1c(Cl)cc(Cl)cc1Cl)C(Cl)(Cl)Cl)OCc1ccccc1 (centres undefined)	?	2.91µM	?	0	0	0	0	?	23.1µM
CC(=O)NO	0	0	0	0	0	0	-	-	-
c1ccc(-c2nc(N3CCCCCC3)nc(-n3ccnc3)n2)cc1	0	0	0	0	0	0	-	-	-
CC1CCCCC1NS(=O)(=O)c1ccc(S(=O)(=O)NCc2ccncc2)cc1 (centres undefined)	0	2.3µM	0	0	0	0	0	0	3.7µM
O=C(Oc1ccc(F)cc1)c1cccnc1	0	0	0	0	-	0	-	-	-
COc1cccc(CN(C)C(=O)CNC(=O)c2ccc(-c3ccccc3)cc2)c1OC	0	4.6µM	?	0	?	0	0	0	-
CC(C)[N+](C)(CCOC(=O)C1c2ccccc2Oc2ccccc21)C(C)C	0	5.2µM	0	0	0	0	0	0	4.6µM
COc1ccc(-c2nn(CC(=O)NCCc3ccccc3)c(=S)n2C)cc1	0	?	0	0	?	0	-	-	-
COc1ccc(C(=O)Oc2cc(N)n(S(=O)(=O)c3ccc(C)cc3)n2)cc1	0	7.3µM	0	0	0	0	0	0	2.1µM
Cc1ccc(OCC(=O)N/N=C/c2cccc3cccnc23)cc1	0	?	0	0	?	0	-	-	-
COc1cc(C2CC(=O)c3c([nH]c(C(=O)OCc4ccc(C)cc4)c3C)C2)cc(OC)c1OC (centres undefined)	0	2.31µM	?	-	-	0	0	0	4.61µM
O=C(c1cc2nc(-c3cccs3)cc(C(F)(F)Cl)n2n1)N1CCCc2ccccc21	0	0	0	0	0	0	-	-	-
CCC[n+]1c(/C=C/c2c(OC)cc(OC)cc2OC)ccc2ccccc21	-	-	0	-	-	0	0	7.31µM	2.31µM
Cc1cccc(CCNc2ncnc3onc(-c4ccc(Cl)cc4)c23)c1	0	0	0	0	0	0	-	-	-
O=C(Nc1ccc(S(=O)(=O)N2CCOCC2)cc1)c1ccc(CN2CCc3ccccc3C2)cc1	?	0.82µM	0	0	?	0	0	0	1.6µM
CCOC(=O)N1CCN(C(=O)CN2C(=O)/C(=C\c3cccc(OC)c3)SC2=S)CC1	0	0	0	-	-	0	-	-	-
